Assay results as given in paper PMC6212790, “How bacterial xenogeneic silencer rok distinguishes foreign from self DNA in its resident genome”.
In all, about 33,000 sequences were measured (“e-score”: median about -0.038, highest 2% from about 0.33 on). This is one part of a sample in which the highest values are shown more often than they occur.

These sequences were tested against T1, GST-Rok-C97-191 (Bacillus subtilis subsp. subtilis str. …, UniProt O34857 97-191) (assay: protein binding microarray; Rok is a gene silencer of Bacillus subtilis; high values mean tight binding). Conditions: protein: recombinant; tags: GST (pTH5325, pDEST15-Magic modified); dsDNA, one strand shown.
T1 sequence: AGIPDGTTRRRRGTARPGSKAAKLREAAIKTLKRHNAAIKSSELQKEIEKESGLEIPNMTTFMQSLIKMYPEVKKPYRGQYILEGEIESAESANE
How it was run: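 Every oligonucleotide joins a 25-mer constant primer to a 35-mer variable part drawn from a de Bruijn sequence of order 10, so each non-palindromic 8-mer appears at least 32 times and each palindromic 8-mer 16 times. The preference for every 8-mer is reported as a unitless, rank-based enrichment score (E-score). This score spans 0.5 for the most favored 8-mer to −0.5 for the most disfavored.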
CGATATTA gave a binding signal of 0.286 E-score.
With CAAGGTAA the binding signal was 0.166 E-score.
In the case of CATAAAGC, the binding signal is reported as -0.119 E-score.
For AAAGGGTT, the binding signal was -0.0515 E-score.
Sequence CTACTACA has a binding signal of 0.366 E-score.
With CGATTATC the binding signal was 0.0925 E-score.
AAACTCTT was tested, and the binding signal was 0.063 E-score.
With CACGGGCA the binding signal was -0.13 E-score.
GGTCCTTA showed a binding signal of 0.0575 E-score.
ACATGCGG gave a binding signal of 0.0405 E-score.
For AATGTACC, the binding signal was 0.373 E-score.
With GAGAACGA the binding signal was -0.104 E-score.
With ACGGGAGA the binding signal was -0.12 E-score.
In the case of ATATGTAA, the binding signal is reported as 0.28 E-score.
For AACTAACT, the binding signal was 0.352 E-score.
Work on AAGTACTC yielded a binding signal of 0.146 E-score.
With ATAGTTCC the binding signal was 0.143 E-score.
With TATAGTCA the binding signal was 0.119 E-score.
Work on TACTGAGA yielded a binding signal of 0.0745 E-score.
With GAACGTCA the binding signal was -0.14 E-score.
With AGTTTGTA the binding signal was 0.367 E-score.
GAAATTCA showed a binding signal of 0.106 E-score.
Sequence AAGTAGAT has a binding signal of 0.407 E-score.
AATTAGAA showed a binding signal of 0.202 E-score.
Sequence CCATCGGG has a binding signal of -0.172 E-score.
With AAAGGTAG the binding signal was 0.316 E-score.
GAGTCTTA showed a binding signal of -0.0226 E-score.
Work on ATATGTAC yielded a binding signal of 0.309 E-score.
Sequence CTTTTATA has a binding signal of 0.236 E-score.
CCTCTTAA was tested, and the binding signal was -0.103 E-score.
In the case of CAATAGTA, the binding signal is reported as 0.33 E-score.
With AGTACAAT the binding signal was 0.269 E-score.
ACTTAAAG showed a binding signal of -0.106 E-score.
ACAGCCGA showed a binding signal of -0.00523 E-score.
CTTGACGA gave a binding signal of -0.14 E-score.
Work on GATAGAAA yielded a binding signal of 0.333 E-score.
Sequence CCTGTCAG has a binding signal of -0.131 E-score.
TAGTAATA showed a binding signal of 0.403 E-score.
In the case of GACATATA, the binding signal is reported as 0.307 E-score.
TACGCAGA showed a binding signal of -0.138 E-score.
GCGCCGGA was tested, and the binding signal was -0.0972 E-score.
TCCTGCGA gave a binding signal of -0.149 E-score.
GGTATATA was tested, and the binding signal was 0.406 E-score.
For CAATTTAC, the binding signal was 0.357 E-score.
With AAAATCTG the binding signal was 0.00361 E-score.
In the case of TACATGTA, the binding signal is reported as 0.417 E-score.
With AACCGGTT the binding signal was 0.0733 E-score.
Sequence CATATATC has a binding signal of 0.279 E-score.
In the case of ACTAGAAC, the binding signal is reported as 0.255 E-score.
Sequence TAATTAGA has a binding signal of 0.324 E-score.
GGCTAGAC was tested, and the binding signal was -0.152 E-score.
ATTAATTC was tested, and the binding signal was 0.147 E-score.
Sequence GTAATGTA has a binding signal of 0.339 E-score.
GGTATAAC was tested, and the binding signal was 0.266 E-score.
For AAAGTGAC, the binding signal was -0.0335 E-score.
GCGCTCTA showed a binding signal of 0.0916 E-score.
TTCTTCAA gave a binding signal of -0.0566 E-score.
Work on CCCTAGCG yielded a binding signal of -0.135 E-score.
ACATCAAA gave a binding signal of 0.02 E-score.
With ACGTTTCC the binding signal was -0.131 E-score.
For GACAACAA, the binding signal was -0.114 E-score.
In the case of CCTAGATA, the binding signal is reported as 0.0777 E-score.
With ATACATAG the binding signal was 0.371 E-score.
In the case of ACCCTTAT, the binding signal is reported as 0.126 E-score.
GCTAGGCA was tested, and the binding signal was -0.0675 E-score.
With CATTTGCA the binding signal was 0.157 E-score.
Work on ACTACCAG yielded a binding signal of 0.213 E-score.
For ACTATACG, the binding signal was 0.0223 E-score.
For CTAGTACC, the binding signal was 0.244 E-score.
In the case of TAACGTTA, the binding signal is reported as 0.339 E-score.
AGATGTAG showed a binding signal of 0.331 E-score.
Sequence CACAAATA has a binding signal of 0.243 E-score.
GATTACTA showed a binding signal of 0.354 E-score.
Work on AAGACCAA yielded a binding signal of -0.0146 E-score.
For GCTATTAC, the binding signal was 0.285 E-score.
For CCACATAC, the binding signal was 0.16 E-score.
AAGTTTCC showed a binding signal of 0.148 E-score.
With AAAATCTA the binding signal was 0.339 E-score.
With GATATCAA the binding signal was 0.158 E-score.
Work on GGAATCGA yielded a binding signal of 0.209 E-score.
Sequence ATAGATAT has a binding signal of 0.415 E-score.
GAGTTTAA gave a binding signal of 0.0511 E-score.
GATAGCGA showed a binding signal of 0.0913 E-score.
With CTAGAAAC the binding signal was 0.34 E-score.
GTACGCCA gave a binding signal of -0.0805 E-score.
ACCAGGAC showed a binding signal of -0.0513 E-score.
AAATACTC showed a binding signal of 0.205 E-score.
In the case of ACAAACCG, the binding signal is reported as -0.027 E-score.
ATATTATC gave a binding signal of 0.245 E-score.
Work on CATATCTA yielded a binding signal of 0.34 E-score.
ATGGCACC was tested, and the binding signal was -0.0965 E-score.
ACTTTCTC gave a binding signal of 0.0481 E-score.
GCATATTA gave a binding signal of 0.153 E-score.
TGGAGGAA showed a binding signal of -0.00731 E-score.
CATGGTGC was tested, and the binding signal was -0.16 E-score.
Sequence GTAATATA has a binding signal of 0.335 E-score.
CTGCGCCC gave a binding signal of -0.144 E-score.
With CGTAACAG the binding signal was 0.131 E-score.
Sequence GTCCCTGA has a binding signal of -0.188 E-score.
For TATATCGA, the binding signal was 0.314 E-score.
Sequence AGTAGCTC has a binding signal of 0.14 E-score.
Work on CCAGTGAC yielded a binding signal of -0.156 E-score.
For ATAGGTTA, the binding signal was 0.162 E-score.
In the case of AGGTATTC, the binding signal is reported as -0.0121 E-score.
GGTATTTA was tested, and the binding signal was 0.342 E-score.
In the case of GAGCTAGC, the binding signal is reported as 0.0567 E-score.
Sequence GATGCAGC has a binding signal of -0.0978 E-score.
Work on CTATAGTC yielded a binding signal of 0.122 E-score.
GACAGACA showed a binding signal of -0.102 E-score.
Work on TAGATATA yielded a binding signal of 0.359 E-score.
Sequence AATAGATC has a binding signal of 0.161 E-score.
ATATACCG showed a binding signal of 0.384 E-score.
With GTAATAAC the binding signal was 0.0936 E-score.
GAGAATGA gave a binding signal of 0.00699 E-score.
CTAATTAG gave a binding signal of 0.362 E-score.
TAGTCACA showed a binding signal of 0.123 E-score.
ATATAGAT showed a binding signal of 0.399 E-score.
Sequence ATCTAGTG has a binding signal of 0.364 E-score.
AAAGGATG gave a binding signal of -0.047 E-score.
ACCGGAAA gave a binding signal of -0.1 E-score.
Sequence AAGAAAGA has a binding signal of 0.0949 E-score.
Sequence AATATAAC has a binding signal of 0.205 E-score.
ATTTGCTG showed a binding signal of -0.0116 E-score.
AGCACGGA gave a binding signal of 0.0231 E-score.
AGCGTAAG was tested, and the binding signal was -0.0539 E-score.
For AAGTAGTC, the binding signal was 0.226 E-score.
For CTGGAACC, the binding signal was -0.0259 E-score.
CGGTAGAG gave a binding signal of -0.0194 E-score.
With AAGTGGCC the binding signal was -0.135 E-score.
Sequence GAAAACTC has a binding signal of -0.0271 E-score.
Sequence GTGTTACA has a binding signal of 0.168 E-score.
ATCTATAA was tested, and the binding signal was 0.355 E-score.
GTCAATTA was tested, and the binding signal was 0.163 E-score.
AAAGTTAA showed a binding signal of -0.0842 E-score.
With ACTAAGCA the binding signal was 0.0291 E-score.
With GGTAGTAA the binding signal was 0.396 E-score.
ACAAAAAA was tested, and the binding signal was 0.136 E-score.
For ATAGAAAA, the binding signal was 0.267 E-score.
AGGTCCTC was tested, and the binding signal was -0.0779 E-score.
GCTAGAAA gave a binding signal of 0.314 E-score.
Work on AACTAAGA yielded a binding signal of 0.223 E-score.
CAAACTTA gave a binding signal of 0.101 E-score.
AGTGCCGC was tested, and the binding signal was -0.0284 E-score.
Sequence AGTAGAAG has a binding signal of 0.276 E-score.
Sequence AGATTCGA has a binding signal of 0.104 E-score.
With AAAGTTCT the binding signal was 0.145 E-score.
Work on CGTGTTAC yielded a binding signal of 0.0253 E-score.
AAAGTAGC showed a binding signal of 0.261 E-score.
ATAATGTA showed a binding signal of 0.405 E-score.
For ATTTGGAA, the binding signal was 0.102 E-score.
Work on AATATTAA yielded a binding signal of 0.285 E-score.
Sequence ATGTTTAC has a binding signal of 0.00161 E-score.
For ACTAATAT, the binding signal was 0.342 E-score.
In the case of ACTAGCAT, the binding signal is reported as 0.142 E-score.
For ACATCATG, the binding signal was -0.155 E-score.
With AATTTTAG the binding signal was 0.259 E-score.
Sequence AATAGAAA has a binding signal of 0.388 E-score.
For ATTACTCG, the binding signal was 0.198 E-score.
Work on CAAATATG yielded a binding signal of 0.161 E-score.
With AGCCGTTA the binding signal was 0.0336 E-score.
GGCAAGTA was tested, and the binding signal was 0.0714 E-score.
In the case of CGATCTAG, the binding signal is reported as 0.26 E-score.
CGACTATC showed a binding signal of -0.0118 E-score.
For TACCCATA, the binding signal was 0.234 E-score.
Work on CCATCAGA yielded a binding signal of -0.0159 E-score.
AGAGTAGA was tested, and the binding signal was 0.143 E-score.
With AAGCTTGC the binding signal was -0.0667 E-score.
For AAATTTTA, the binding signal was 0.374 E-score.
In the case of AGAAGCGA, the binding signal is reported as -0.104 E-score.
For GTAAATTA, the binding signal was 0.378 E-score.
In the case of TAATTTAA, the binding signal is reported as 0.396 E-score.
With TAATAAAA the binding signal was 0.344 E-score.
AAATATAT gave a binding signal of 0.417 E-score.
In the case of AGCGCAAG, the binding signal is reported as -0.0906 E-score.
